# Experimental data reported in PubChem BioAssay (NCI).
# This is part of a sample that, as a whole, favours compounds with a hit. Of some 79,000 tested, about 15% had one in any assay. A number with no mark means an inactive call. Active and inactive are the calls of the source. Rule as the data show it: active = growth inhibition above about 70%; inactive = the rest.
# Columns and labels:
# [1] = NCI Yeast Anticancer Drug Screen. Data for the rad52 strain (AID 147);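 also: 0% = growth of vehicle-treated control cultures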; settings: S. cerevisiae rad52 mutant growth inhibition, stronger effect = higher value
# Outline: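 Read-out: growth inhibition versus vehicle-treated controls. Cells were a DNA repair-deficient yeast strain treated with compounds.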
# [2] = NCI Yeast Anticancer Drug Screen. Data for the wt1 strain (AID 149);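 also: 0% = growth of vehicle-treated wt1 cultures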; settings: S. cerevisiae wt1 strain (SPY 50644) growth inhibition, stronger effect = higher value
# Outline: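 wt1 yeast, compound-treated; % growth inhibition vs vehicle control.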
# [3] = NCI Yeast Anticancer Drug Screen. Data for the rad50EPP+ strain (AID 151);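 also: 0% = growth of vehicle-treated control cultures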; settings: S. cerevisiae rad50 mutant strain, stronger effect = higher value
# Outline: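 Growth inhibition read against vehicle controls in rad50EPP+ yeast, a strain altered in DNA damage repair, after compound exposure.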
# [4] = NCI Yeast Anticancer Drug Screen. Data for the mgt1 strain (AID 153); settings: S. cerevisiae mgt1 mutant growth inhibition, stronger effect = higher value
# Outline: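 mgt1 yeast grown with test compound; read-out is growth inhibition versus vehicle-treated cultures.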
# [5] = NCI Yeast Anticancer Drug Screen. Data for the rad50 strain (AID 155);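 also: 0% = growth of vehicle-only cultures of the same strain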; settings: S. cerevisiae rad50 strain growth inhibition, stronger effect = higher value
# Outline: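 Genetically altered yeast (DNA repair pathway); compound treatment; growth inhibition vs vehicle ctrl.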
# [6] = NCI Yeast Anticancer Drug Screen. Data for the mec2-1 strain (AID 157); settings: S. cerevisiae mec2-1 strain, stronger effect = higher value
# Outline: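 Yeast mec2-1 mutant treated with compound. Readout: growth inhibition vs vehicle controls.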
# [7] = NCI Yeast Anticancer Drug Screen. Data for the rad14 strain (AID 159);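 also: 0% = growth of vehicle-treated control cultures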; settings: S. cerevisiae rad14 strain growth inhibition, stronger effect = higher value
# Outline: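 Test compounds were applied to a repair-deficient yeast strain. Its growth was then compared with that of cultures given vehicle alone, and inhibition was expressed relative to those controls.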
# [8] = NCI Yeast Anticancer Drug Screen. Data for the sgs1 mgt1 strain (AID 161);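 also: 0% = growth of cultures given vehicle only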; settings: S. cerevisiae sgs1 mgt1 strain, stronger effect = higher value
# Outline: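 Genetically altered yeast, compound exposure, growth inhibition relative to vehicle.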
# [9] = NCI Yeast Anticancer Drug Screen. Data for the CLN2oe strain (AID 163);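 also: 0% = growth of vehicle-only control cultures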; settings: S. cerevisiae CLN2oe strain, stronger effect = higher value
# Outline: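 Read-out: yeast growth inhibition, expressed relative to vehicle-only controls. The strain bears an engineered cell-cycle alteration.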
# [10] = NCI Yeast Anticancer Drug Screen. Data for the cln2 rad14 strain (AID 165);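 also: 0% = growth equal to vehicle treated cultures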; settings: S. cerevisiae cln2 rad14 strain, stronger effect = higher value
# Outline: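 cln2 rad14 yeast strain; compound exposure; growth inhibition read vs vehicle controls.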
# [11] = NCI Yeast Anticancer Drug Screen. Data for the bub3 strain (AID 167); settings: S. cerevisiae bub3 mutant strain, stronger effect = higher value
# Outline: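 Yeast carrying a defined mutation is treated with each compound, and growth is compared with that of vehicle-exposed cells to give inhibition.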
# [12] = NCI Yeast Anticancer Drug Screen. Data for the wt2 strain (AID 169);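 also: 0% = growth of vehicle-treated yeast cultures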; settings: S. cerevisiae wt2 strain growth inhibition, stronger effect = higher value
# Outline: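 Read-out: growth inhibition versus vehicle-treated control cultures after compound exposure of the yeast strain.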
# [13] = NCI Yeast Anticancer Drug Screen. Data for the mlh1 strain (AID 171);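 also: 0% = growth of vehicle-treated control cultures of the same strain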; settings: S. cerevisiae mlh1 strain growth inhibition, stronger effect = higher value
# Outline: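 Read-out: growth inhibition versus vehicle controls. Strain: engineered yeast with a defined DNA repair or cell cycle defect, compound-treated.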
# [14] = NCI Yeast Anticancer Drug Screen. Data for the sgs1 strain (AID 173);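 also: 0% = growth of vehicle-only control cultures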; settings: S. cerevisiae sgs1 mutant, stronger effect = higher value
# Outline: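 Read-out: yeast growth inhibition relative to vehicle controls, following compound exposure of a strain with a defined DNA repair/cell cycle alteration.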
# [15] = NCI Yeast Anticancer Drug Screen. Data for the mlh1 rad18 strain (AID 175); settings: S. cerevisiae mlh1 rad18 strain growth inhibition, stronger effect = higher value
# Outline: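 Yeast w/ defined DNA-repair lesions; compound exposure; growth vs vehicle controls → % inhibition.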
# [16] = NCI Yeast Anticancer Drug Screen. Data for the rad18 strain (AID 177); settings: S. cerevisiae rad18 mutant growth inhibition, stronger effect = higher value
# Outline: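 Readout: growth inhibition vs vehicle controls. Cells: genetically altered yeast strain, DNA repair defect.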
# [17] = at 5.0 µM (retest, dose inferred, filed as 0.5)
# [18] = at 50.0 µM (retest, dose inferred, filed as 5.0)
compound,measurement,setting,value
O=[N+]([O-])c1ccc(/C=C\c2ccc3c(c2)OCO3)c([N+](=O)[O-])c1,growth inhibition,[1]; at 1.2 µM,3%
same,growth inhibition,[1]; at 3.7 µM,12%
same,growth inhibition,[1]; at 11.0 µM,26%
same,growth inhibition,[1]; at 33.0 µM,54%
same,growth inhibition,[1]; at 100.0 µM,83% (active)
same,growth inhibition,[2]; at 1.2 µM,-2%
same,growth inhibition,[2]; at 3.7 µM,-2%
same,growth inhibition,[2]; at 11.0 µM,2%
same,growth inhibition,[2]; at 33.0 µM,6%
same,growth inhibition,[2]; at 100.0 µM,35%
same,growth inhibition,[3]; at 1.2 µM,12%
same,growth inhibition,[3]; at 3.7 µM,30%
same,growth inhibition,[3]; at 11.0 µM,69%
same,growth inhibition,[3]; at 33.0 µM,84% (active)
same,growth inhibition,[3]; at 100.0 µM,78% (active)
same,growth inhibition,[4]; at 1.2 µM,-2%
same,growth inhibition,[4]; at 3.7 µM,2%
same,growth inhibition,[4]; at 11.0 µM,5%
same,growth inhibition,[4]; at 33.0 µM,20%
same,growth inhibition,[4]; at 100.0 µM,17%
same,growth inhibition,[5]; at 1.2 µM,3%
same,growth inhibition,[5]; at 3.7 µM,15%
same,growth inhibition,[5]; [17],33%
same,growth inhibition,[5]; at 11.0 µM,29%
same,growth inhibition,[5]; at 33.0 µM,54%
same,growth inhibition,[5]; [18],92% (active)
same,growth inhibition,[5]; at 50.0 µM,85.2% (active)
same,growth inhibition,[5]; at 100.0 µM,85% (active)
same,growth inhibition,[6]; at 1.2 µM,-3%
same,growth inhibition,[6]; at 3.7 µM,-3%
same,growth inhibition,[6]; [17],9%
same,growth inhibition,[6]; at 11.0 µM,3%
same,growth inhibition,[6]; at 33.0 µM,20%
same,growth inhibition,[6]; [18],97% (active)
same,growth inhibition,[6]; at 50.0 µM,83% (active)
same,growth inhibition,[6]; at 100.0 µM,80% (active)
same,growth inhibition,[7]; at 1.2 µM,1%
same,growth inhibition,[7]; at 3.7 µM,2%
same,growth inhibition,[7]; at 11.0 µM,12%
same,growth inhibition,[7]; at 33.0 µM,24%
same,growth inhibition,[7]; at 100.0 µM,80% (active)
same,growth inhibition,[8]; [17],11%
same,growth inhibition,[8]; [18],88% (active)
same,growth inhibition,[8]; at 50.0 µM,78.6% (active)
same,growth inhibition,[9]; at 1.2 µM,-2%
same,growth inhibition,[9]; at 3.7 µM,-3%
same,growth inhibition,[9]; at 11.0 µM,7%
same,growth inhibition,[9]; at 33.0 µM,16%
same,growth inhibition,[9]; at 100.0 µM,25%
same,growth inhibition,[10]; [17],2%
same,growth inhibition,[10]; [18],76% (active)
same,growth inhibition,[10]; at 50.0 µM,25.2%
same,growth inhibition,[11]; at 1.2 µM,-7%
same,growth inhibition,[11]; at 3.7 µM,-7%
same,growth inhibition,[11]; [17],2%
same,growth inhibition,[11]; at 11.0 µM,-5%
same,growth inhibition,[11]; at 33.0 µM,28%
same,growth inhibition,[11]; [18],93% (active)
same,growth inhibition,[11]; at 50.0 µM,99% (active)
same,growth inhibition,[11]; at 100.0 µM,68%
same,growth inhibition,[12]; at 1.2 µM,-2%
same,growth inhibition,[12]; at 3.7 µM,-3%
same,growth inhibition,[12]; at 11.0 µM,-1%
same,growth inhibition,[12]; at 33.0 µM,8%
same,growth inhibition,[12]; at 100.0 µM,66%
same,growth inhibition,[13]; at 1.2 µM,-1%
same,growth inhibition,[13]; at 3.7 µM,1%
same,growth inhibition,[13]; at 11.0 µM,7%
same,growth inhibition,[13]; at 33.0 µM,16%
same,growth inhibition,[13]; at 100.0 µM,63%
same,growth inhibition,[14]; at 1.2 µM,-2%
same,growth inhibition,[14]; at 3.7 µM,1%
same,growth inhibition,[14]; at 11.0 µM,9%
same,growth inhibition,[14]; at 33.0 µM,19%
same,growth inhibition,[14]; at 100.0 µM,79% (active)
same,growth inhibition,[15]; [17],12%
same,growth inhibition,[15]; [18],96% (active)
same,growth inhibition,[15]; at 50.0 µM,65.7%
same,growth inhibition,[16]; at 1.2 µM,-1%
same,growth inhibition,[16]; at 3.7 µM,6%
same,growth inhibition,[16]; at 11.0 µM,11%
same,growth inhibition,[16]; at 33.0 µM,27%
same,growth inhibition,[16]; at 100.0 µM,64%
CC1CCN(CCC(=O)c2ccc([N+](=O)[O-])cc2)CC1,growth inhibition,[1]; at 1.2 µM,9%
same,growth inhibition,[1]; at 3.7 µM,1%
same,growth inhibition,[1]; at 11.0 µM,8%
same,growth inhibition,[1]; at 33.0 µM,34%
same,growth inhibition,[1]; at 100.0 µM,40%
same,growth inhibition,[2]; at 1.2 µM,-1%
same,growth inhibition,[2]; at 3.7 µM,-1%
same,growth inhibition,[2]; at 11.0 µM,1%
same,growth inhibition,[2]; at 33.0 µM,0%
same,growth inhibition,[2]; at 100.0 µM,7%
same,growth inhibition,[3]; at 1.2 µM,1%
same,growth inhibition,[3]; at 3.7 µM,1%
same,growth inhibition,[3]; at 11.0 µM,3%
same,growth inhibition,[3]; at 33.0 µM,15%
same,growth inhibition,[3]; at 100.0 µM,19%
same,growth inhibition,[4]; at 1.2 µM,-4%
same,growth inhibition,[4]; at 3.7 µM,3%
same,growth inhibition,[4]; at 11.0 µM,6%
same,growth inhibition,[4]; at 33.0 µM,21%
same,growth inhibition,[4]; at 100.0 µM,38%
same,growth inhibition,[5]; at 1.2 µM,9%
same,growth inhibition,[5]; at 3.7 µM,13%
same,growth inhibition,[5]; [17],6%
same,growth inhibition,[5]; at 11.0 µM,15%
same,growth inhibition,[5]; at 33.0 µM,37%
same,growth inhibition,[5]; [18],31%
same,growth inhibition,[5]; at 50.0 µM,63.5%
same,growth inhibition,[5]; at 100.0 µM,48%
same,growth inhibition,[6]; at 1.2 µM,-1%
same,growth inhibition,[6]; at 3.7 µM,2%
same,growth inhibition,[6]; [17],4%
same,growth inhibition,[6]; at 11.0 µM,1%
same,growth inhibition,[6]; at 33.0 µM,0%
same,growth inhibition,[6]; [18],69%
same,growth inhibition,[6]; at 50.0 µM,14.5%
same,growth inhibition,[6]; at 100.0 µM,14%
same,growth inhibition,[7]; at 1.2 µM,14%
same,growth inhibition,[7]; at 3.7 µM,25%
same,growth inhibition,[7]; at 11.0 µM,34%
same,growth inhibition,[7]; at 33.0 µM,36%
same,growth inhibition,[7]; at 100.0 µM,45%
same,growth inhibition,[8]; [17],7%
same,growth inhibition,[8]; [18],68%
same,growth inhibition,[8]; at 50.0 µM,68.5%
same,growth inhibition,[9]; at 1.2 µM,2%
same,growth inhibition,[9]; at 3.7 µM,5%
same,growth inhibition,[9]; at 11.0 µM,15%
same,growth inhibition,[9]; at 33.0 µM,30%
same,growth inhibition,[9]; at 100.0 µM,40%
same,growth inhibition,[10]; [17],8%
same,growth inhibition,[10]; [18],34%
same,growth inhibition,[10]; at 50.0 µM,31.2%
same,growth inhibition,[11]; at 1.2 µM,-2%
same,growth inhibition,[11]; at 3.7 µM,2%
same,growth inhibition,[11]; [17],7%
same,growth inhibition,[11]; at 11.0 µM,6%
same,growth inhibition,[11]; at 33.0 µM,18%
same,growth inhibition,[11]; [18],65%
same,growth inhibition,[11]; at 50.0 µM,89.6% (active)
same,growth inhibition,[11]; at 100.0 µM,31%
same,growth inhibition,[12]; at 1.2 µM,-6%
same,growth inhibition,[12]; at 3.7 µM,-2%
same,growth inhibition,[12]; at 11.0 µM,3%
same,growth inhibition,[12]; at 33.0 µM,1%
same,growth inhibition,[12]; at 100.0 µM,16%
same,growth inhibition,[13]; at 1.2 µM,1%
same,growth inhibition,[13]; at 3.7 µM,7%
same,growth inhibition,[13]; at 11.0 µM,9%
same,growth inhibition,[13]; at 33.0 µM,30%
same,growth inhibition,[13]; at 100.0 µM,39%
same,growth inhibition,[14]; at 1.2 µM,2%
same,growth inhibition,[14]; at 3.7 µM,16%
same,growth inhibition,[14]; at 11.0 µM,25%
same,growth inhibition,[14]; at 33.0 µM,46%
same,growth inhibition,[14]; at 100.0 µM,54%
same,growth inhibition,[15]; [17],7%
same,growth inhibition,[15]; [18],62%
same,growth inhibition,[15]; at 50.0 µM,40.4%
same,growth inhibition,[16]; at 1.2 µM,6%
same,growth inhibition,[16]; at 3.7 µM,16%
same,growth inhibition,[16]; at 11.0 µM,23%
same,growth inhibition,[16]; at 33.0 µM,20%
same,growth inhibition,[16]; at 100.0 µM,31%
